Results filed as inconclusive are left out. Values without a mark were called inactive. Activity calls are given as the source filed them. Calls follow the shape of the dose curve; as a rule, active = well fitted curve in the direction sought with a large enough effect; inconclusive = small, poorly fitted or top-dose-only effect, or another doubt; inactive = no such curve, though single readings can be large; an effect the other way counts as inactive or inconclusive.

The target in experiment [1] is Rap guanine nucleotide exchange factor 3 (Homo sapiens) (UniProt O95398). The experiment can be described thus: Confirmatory qHTS for antagonist of cAMP-regulated guanine nucleotide exchange factor 3 (EPAC1) (AID 1645880). Also: nearly all actives have a fitted effect of over 55% in size. Also: potency is read from the fitted curve at half-maximal effect. An outline of the steps:
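Released BODIPY-GDP fluoresces less than Rap1-bound BODIPY-GDP; the signal is followed at 480/540 nm at 5-min intervals over 30 min, after 5 min at room temperature. Reactions contain 100 nM EPAC1, 250 nM RAP1B-BODIPY-GDP and 50 uM GDP; results are normalized to ATA and DMSO.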

For experiment [2] the target is unchanged. The experiment is described as follows: Confirmatory qHTS for agonist of cAMP-regulated guanine nucleotide exchange factor 3 (EPAC1) (AID 1645881;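 also: EPAC1 catalysed release of BODIPY-GDP from Rap1B seen as fluorescence loss; 100% = effect of cAMP agonist control; nearly all actives have a fitted effect of over 75% in size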). (In qHTS, concentration-response curves come from the screen itself.)
The target in experiment [3] is Rap guanine nucleotide exchange factor 4 (Homo sapiens) (UniProt Q8WZA2). The experiment is described as follows: Confirmatory qHTS for agonist of cAMP-regulated guanine nucleotide exchange factor 4 (EPAC2) (AID 1645884).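 Also: nucleotide exchange releases bodipy-GDP from Rap1 and this lowers its fluorescence; % is scaled to controls: 0 for no effect and ±100 for the full control effect; nearly all actives have a fitted effect of over 65% in size.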
Chain of Rap guanine nucleotide exchange factor 4 (Homo sapiens) (Q8WZA2 whole entry, looked up): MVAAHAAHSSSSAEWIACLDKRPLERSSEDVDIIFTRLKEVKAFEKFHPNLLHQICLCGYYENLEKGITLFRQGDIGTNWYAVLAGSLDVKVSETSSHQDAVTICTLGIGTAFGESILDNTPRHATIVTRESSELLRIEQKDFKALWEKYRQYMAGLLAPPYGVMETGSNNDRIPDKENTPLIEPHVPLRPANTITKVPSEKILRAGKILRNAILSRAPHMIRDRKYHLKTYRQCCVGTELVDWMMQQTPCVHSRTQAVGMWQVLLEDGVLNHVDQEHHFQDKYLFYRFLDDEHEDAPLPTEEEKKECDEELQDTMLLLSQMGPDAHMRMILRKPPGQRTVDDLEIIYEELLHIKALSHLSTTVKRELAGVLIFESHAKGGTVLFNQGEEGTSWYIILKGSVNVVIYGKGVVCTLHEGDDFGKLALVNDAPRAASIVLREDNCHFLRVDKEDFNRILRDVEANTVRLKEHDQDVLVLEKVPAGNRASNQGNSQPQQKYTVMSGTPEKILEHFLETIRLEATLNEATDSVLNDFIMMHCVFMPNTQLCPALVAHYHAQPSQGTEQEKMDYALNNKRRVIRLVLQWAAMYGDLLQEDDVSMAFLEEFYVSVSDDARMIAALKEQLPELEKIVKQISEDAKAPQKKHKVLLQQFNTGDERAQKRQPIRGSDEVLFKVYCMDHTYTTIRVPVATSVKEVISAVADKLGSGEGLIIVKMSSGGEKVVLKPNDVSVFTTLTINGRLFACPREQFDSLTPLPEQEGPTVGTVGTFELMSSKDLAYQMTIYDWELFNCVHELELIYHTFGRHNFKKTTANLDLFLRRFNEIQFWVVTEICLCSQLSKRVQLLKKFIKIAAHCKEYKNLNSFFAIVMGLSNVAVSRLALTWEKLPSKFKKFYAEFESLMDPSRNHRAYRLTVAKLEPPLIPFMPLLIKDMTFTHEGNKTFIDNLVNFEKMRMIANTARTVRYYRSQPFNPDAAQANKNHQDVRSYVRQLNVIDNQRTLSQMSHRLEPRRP
Experiment [4] shares this target. The experiment is described as follows: Confirmatory qHTS for antagonist of cAMP-regulated guanine nucleotide exchange factor 4 (EPAC2) (AID 1645885). Also: nearly all actives have a fitted effect of over 25% in size. Also: potency is read from the fitted curve at half-maximal effect. As to activity change, negative = inhibition: % is scaled to controls: 0 for no effect and ±100 for the full control effect.
Experiment [5] has as its target Rap guanine nucleotide exchange factor 3 (Homo sapiens) (UniProt O95398). The experiment is described as follows: Counterscreen qHTS for antagonist of cAMP-regulated guanine nucleotide exchange factor 3 (EPAC1) (AID 1645888). Also: % of control where 0% means no effect. An outline of the steps:
(§1)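 Rap1B-BODIPY-GDP 250 nM + GDP 50 uM; cpds 7-pt, final 9.74 nM–152 uM (activator mode) or from 7.32 nM upwards (inhibitor mode); RT; FI 480/540 nm at 5 and 30 min, then ± cAMP, reread.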

The target is the same in experiment [6]. The experiment can be described thus: Counterscreen qHTS for agonist of cAMP-regulated guanine nucleotide exchange factor 3 (EPAC1) (AID 1645889). Also: % of control where 0% means no effect; nearly all actives have a fitted effect of over 40% in size. An outline of the steps:
as §1
On the technique in general: The purpose of a counterscreen is to sort out artefacts and off-target activity.

Chain of Rap guanine nucleotide exchange factor 3 (Homo sapiens) (O95398 whole entry, looked up): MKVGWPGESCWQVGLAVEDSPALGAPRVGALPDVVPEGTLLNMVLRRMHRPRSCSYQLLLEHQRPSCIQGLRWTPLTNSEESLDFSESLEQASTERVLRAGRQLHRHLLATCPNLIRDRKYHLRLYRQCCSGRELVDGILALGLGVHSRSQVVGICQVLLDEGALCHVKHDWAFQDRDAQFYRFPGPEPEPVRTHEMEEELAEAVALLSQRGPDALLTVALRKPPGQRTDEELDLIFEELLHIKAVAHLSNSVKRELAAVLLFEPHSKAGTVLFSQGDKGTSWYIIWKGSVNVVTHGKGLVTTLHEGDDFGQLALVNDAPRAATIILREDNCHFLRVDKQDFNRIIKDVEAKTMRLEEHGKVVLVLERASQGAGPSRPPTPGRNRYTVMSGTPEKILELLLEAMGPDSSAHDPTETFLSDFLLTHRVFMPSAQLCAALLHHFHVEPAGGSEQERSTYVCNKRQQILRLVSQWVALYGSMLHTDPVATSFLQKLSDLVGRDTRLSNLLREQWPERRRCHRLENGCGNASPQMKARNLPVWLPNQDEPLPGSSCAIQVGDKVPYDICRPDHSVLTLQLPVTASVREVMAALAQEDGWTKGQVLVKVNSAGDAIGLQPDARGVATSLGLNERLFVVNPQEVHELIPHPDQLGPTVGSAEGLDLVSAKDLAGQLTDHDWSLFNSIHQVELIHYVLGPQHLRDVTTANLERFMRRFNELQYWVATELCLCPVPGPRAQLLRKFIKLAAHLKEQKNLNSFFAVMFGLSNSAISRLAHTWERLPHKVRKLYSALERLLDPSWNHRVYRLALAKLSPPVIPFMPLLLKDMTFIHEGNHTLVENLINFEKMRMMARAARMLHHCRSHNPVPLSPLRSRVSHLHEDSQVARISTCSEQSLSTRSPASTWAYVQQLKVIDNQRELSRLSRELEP

For the compound `O=C(COc1ccccc1Cl)Nc1cccc(S(=O)(=O)NC2=NCCCCC2)c1`, the Potency entry in experiment [1], in experiment [2], in experiment [3], in experiment [4], in experiment [5] and in experiment [6] was “inactive” each time.

With `COc1cccc2c(N/N=C/c3ccco3)cc(C)nc12`, the Potency entry in experiment [1], in experiment [2], in experiment [3], in experiment [4], in experiment [5] and in experiment [6] was “inactive” each time.

`Cc1ccc(C(C)C)cc1OCC(=O)NC1CCCCCCC1`: the Potency result in experiment [1], in experiment [2] and in experiment [4] was “inactive” in each case. The activation in experiment [3] is -1.54% [at 17.1 µM, percent relative to cAMP agonist control]; in experiment [6], -2.78% [at 30.8 µM]. In addition, the activity change, negative = inhibition in experiment [5] is -15.5% [at 30.8 µM].

Turning to `CC(=O)C1=C(c2ccc(C)cc2)N(C(C)=O)n2c(nnc2C2CCCCC2)S1`, the Potency result in experiment [1], in experiment [2], in experiment [3], in experiment [4], in experiment [5] and in experiment [6] was “inactive” in each case.

Take `O=C(CSCC(=O)N1CCOCC1)Nc1nc(-c2ccccc2)cs1`: the Potency result in experiment [1], in experiment [2], in experiment [3], in experiment [5] and in experiment [6] was “inactive” each time. In addition, the Potency in experiment [4] is 84.9 µM (active).

`Cc1nc(=O)c(-c2ccccc2)c(C)n1CCCCCC(=O)O`: the Potency result in experiment [1], in experiment [2] and in experiment [4] was “inactive” each time. Also, the activation was 0.623% [at 17.1 µM, percent relative to cAMP agonist control] in experiment [3] and 4.21% [at 30.8 µM] in experiment [6]. Also, the activity change, negative = inhibition in experiment [5] was -38.6% [at 30.8 µM].

Take `Cc1ccccc1-c1cc(C(=O)NCc2ccc3c(c2)OCO3)n(CC2CC(c3cccnc3)=NO2)n1` (configuration not stated): the Potency entry in experiment [1], in experiment [2], in experiment [3], in experiment [4], in experiment [5] and in experiment [6] was “inactive” throughout.

`COc1cccc(CN2CC(O)=C(c3nc(-c4ccc(Cl)cc4)cs3)C2=N)c1`: the Potency entry in experiment [1], in experiment [2] and in experiment [4] was “inactive” each time. Besides, the activation in experiment [3] was 0.958% [at 17.1 µM, percent relative to cAMP agonist control]; in experiment [6] it was 0.754% [at 30.8 µM]. For the same compound, the activity change, negative = inhibition in experiment [5] is -19.7% [at 30.8 µM].

Consider `CC(NCc1cccn1C)c1ccccc1` (configuration not stated), for which the Potency entry in experiment [1], in experiment [2], in experiment [3], in experiment [4], in experiment [5] and in experiment [6] was “inactive” each time.

Regarding `Cc1ccc(S(=O)(=O)N2[C@@H](c3ccc(Cl)cc3)C(C(=O)O)=CC[C@H]2c2ccc(C(C)C)cc2)cc1`, the Potency in experiment [1] is 42.6 µM (active). Besides, the Potency entry in experiment [2], in experiment [3], in experiment [4], in experiment [5] and in experiment [6] was “inactive” each time.

Take `Cc1ccc(Cl)cc1NC(=O)C(C)n1nc(-c2ccccc2)ccc1=O` (configuration not stated): the Potency entry in experiment [1], in experiment [2], in experiment [3], in experiment [4], in experiment [5] and in experiment [6] was “inactive” in each case.

`N=C1/C(=C\c2ccc(OC(=O)c3ccccc3Cl)cc2)C(=O)N=C2SC(N3CCOCC3)=NN12`: the Potency in experiment [1] is 19 µM (active). The Potency result in experiment [2], in experiment [3], in experiment [4], in experiment [5] and in experiment [6] was “inactive” each time.

Turning to `Cc1cnc(C(=O)N(c2ccc(N3CCOCC3)cc2)C2C(=O)Nc3ccccc3N=C2c2ccc(F)cc2)cn1` (configuration not stated), the Potency result in experiment [1], in experiment [2], in experiment [3], in experiment [4], in experiment [5] and in experiment [6] was “inactive” throughout.

On to `CCCOc1ccccc1Cn1c(=O)oc2ccccc21`, for which the Potency entry in experiment [1], in experiment [2], in experiment [3], in experiment [5] and in experiment [6] was “inactive” throughout. In experiment [4], the Potency was 9.53 µM (active).

`O=C(O)CCN1C(=O)/C(=C\c2cccc(Oc3ccccc3)c2)SC1=S`: the Potency in experiment [1] is 26.9 µM (active); in experiment [4] it was 21.3 µM (active). Moreover, the Potency result in experiment [2], in experiment [3], in experiment [5] and in experiment [6] was “inactive” throughout.

In the case of `CCC(NS(=O)(=O)c1ccc2c(c1)NC(=O)C(C)C(=O)N2)c1cccs1` (configuration not stated), the Potency result in experiment [1], in experiment [2], in experiment [3], in experiment [4], in experiment [5] and in experiment [6] was “inactive” in each case.

Consider `Cc1ccc(/C=C/C(=O)c2ccccc(=O)c2O)c(C)c1`, for which the Potency in experiment [1] is 44.7 µM (active). Further, the Potency result in experiment [2] and in experiment [4] was “inactive” throughout. For the same compound, the activation is 1.7% [at 17.1 µM, percent relative to cAMP agonist control] in experiment [3] and 23.8% [at 30.8 µM] in experiment [6]. Besides, in experiment [5], the activity change, negative = inhibition is 12.3% [at 30.8 µM].

Turning to `CSc1nc(N2CCOCC2)c2c3c(sc2n1)CCCC3`, the Potency entry in experiment [1], in experiment [2], in experiment [3], in experiment [4], in experiment [5] and in experiment [6] was “inactive” throughout.

In the case of `OC1C2CN3CCN(C2)CC1(Cc1ccccc1)C3` (configuration not stated), the Potency result in experiment [1], in experiment [2] and in experiment [4] was “inactive” each time. The activation was 3.83% [at 17.1 µM, percent relative to cAMP agonist control] in experiment [3] and 28.2% [at 30.8 µM] in experiment [6]. Besides, the activity change, negative = inhibition in experiment [5] was -12.7% [at 30.8 µM].

Take `NS(=O)(=O)c1ccc(CCNC(=O)c2ccc3nccnc3c2)cc1`: the Potency in experiment [1] was 47.8 µM (active). Also, the Potency result in experiment [2], in experiment [3], in experiment [4], in experiment [5] and in experiment [6] was “inactive” each time.

Take `S=C(Nc1cccc2ccccc12)NC1CCCCC1`: the Potency result in experiment [1], in experiment [2] and in experiment [4] was “inactive” each time. The activation in experiment [3] was 0.103% [at 17.1 µM, percent relative to cAMP agonist control]; in experiment [6] it was 5.1% [at 30.8 µM]. In experiment [5], the activity change, negative = inhibition was 5.07% [at 30.8 µM].

For `c1ccc(-c2nnc3sc(CN4CCC5(CC4)OCCO5)cn23)cc1`, the Potency result in experiment [1], in experiment [2], in experiment [3], in experiment [4], in experiment [5] and in experiment [6] was “inactive” in each case.

Source of the values: PubChem BioAssay (NCATS).
